# In PubChem BioAssay AID686979 (National Center for Advancing Translational Sciences (NCATS), 2013):
# The campaign covered roughly 420,000 compounds. About 50,000 (12%) were called active. About 26% were inconclusive and are not listed. The call rests on the fitted dose curve; in most records, active means well fitted inhibition curve with a large enough effect; inconclusive means small, poorly fitted or top-dose-only effect; inactive means flat fitted curve, though single readings scatter. What follows is part of a selection rich in actives, with near analogues and random picks from the rest. Where a call stands in place of a potency, no number is given.
# Experiment: qHTS for Inhibitors of human tyrosyl-DNA phosphodiesterase 1 (TDP1): qHTS in cells in presence of CPT; further: nearly all actives have a fitted effect of over 55% in size
# Conditions: chicken DT40 Tdp1-/-;hTDP1 cells + 20 nM CPT, ATP luminescence, 48 h; series mostly up to 46.2 µM
# How it was run: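 Cell growth measured by CellTiter-Glo luminescence after a minimum 48 h, 37 C compound exposure with 20 nM CPT in Tdp1-knockout DT40 cells stably expressing hTDP1, seeded 400/well; qHTS titration format.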
# Potency means the concentration at half of the fitted maximal effect.
row,SMILES,Potency
1,CCOc1c(OC)cccc1C(=O)NCC1(c2ccccc2)CCCC1,5.8 µM (active)
2,Cc1cccc(C)c1NC(=O)CS(=O)CC(=O)N1CCN(c2ccccc2)CC1 (stereo not drawn),inactive
3,CCn1c(COc2ccccc2)nnc1SCC(=O)NCc1ccco1,inactive
4,N#CCSc1ccccc1NC(=O)CN1C(=O)NC(CCc2ccccc2)C1=O (stereo not drawn),inactive
5,CCC(=O)N1CCC(C)(C(=O)Nc2cc(OC)c(OC)c(OC)c2)C1 (stereo not drawn),inactive
6,Cc1ccc(S(=O)(=O)N2CC(O)C[C@H]2C(=O)OCC(=O)Nc2ccc(N3CCOCC3)cc2)cc1C (stereo partly drawn),inactive
7,O=c1cc(-c2ccccc2)[nH]c2cc(F)ccc12,0.92 µM (active)
8,CN(C)S(=O)(=O)c1cccc(NC(=O)COC(=O)c2cc(=O)[nH]c(=O)[nH]2)c1,inactive
9,O=C(Nc1ccc(CN2CCOCC2)cc1)c1cc(Cl)ccc1Cl,inactive
10,O=C(O)c1ccc(S(=O)(=O)N2CCOCC2)o1,inactive
11,COc1cccc(/C=N/Nc2ccc(Cl)nn2)c1,inactive
12,O=C(c1ccccc1F)N(Cc1ccccc1)Cc1ccccc1,8.2 µM (active)
13,COc1ccc(/C=N/NC(=O)c2cccc(C(F)(F)F)c2)cc1,inactive
14,CC(C)CNC(=S)NNC(=O)c1nn(C)cc1Cl,inactive
15,CCn1c(C)nc2cc(C(=O)NNS(=O)(=O)c3ccc(C)cc3C)ccc21,inactive
16,O=C(CNC(=O)[C@@H]1Cc2ccccc2CN1)NC1CCCCC1,inactive
17,C=CC(=O)c1ccc2ccccc2c1,2.91 µM (active)
18,Cc1ccc(Cn2c(CNC(=O)Cc3cccc(C)c3)nc3cccnc32)cc1,13 µM (active)
19,CCC(=O)N1CCc2cc(Br)cc(S(=O)(=O)NCc3ccc(Cl)cc3)c21,inactive
20,CCCC(=O)n1nc(-c2ccccc2)nc1N,inactive
21,COc1ccc2[nH]c3nc(SCC(=O)NC4CC4)nnc3c2c1,inactive
22,CCCCCc1ccc(-c2cn(Cc3ccc4ccccc4c3)nn2)cc1,inactive
23,CC(=O)Nc1cccc(-c2cc3nc(NCc4cccnc4)n(C)c(=O)c3s2)c1,inactive

row,SMILES,Potency
1,COc1ccc(N)c(C)c1,inactive
2,CC(C)(C)NC(=O)C(=O)NCc1ccncc1,inactive
3,CN1CCC(=NNC(=O)c2ccc(N(Cc3ccc(Cl)cc3)S(C)(=O)=O)cc2)CC1,inactive
4,C=CCN(CC=C)C(=O)COC(=O)c1n[nH]c2ccccc12,inactive
5,O=C(Cc1cccs1)Nc1ccc([N+](=O)[O-])cc1,inactive
6,CCNC(=O)C1(C)CCN(C(=O)c2ccccc2)C1 (stereo not drawn),inactive
7,COc1ccccc1-n1cnc2cc(NS(=O)(=O)c3ccccc3)ccc21,inactive
8,O=C(NNC1=NCCC1)c1cccc(S(=O)(=O)N2CCCCC2)c1,inactive
9,COC(=O)C(C)NC(=O)COc1ccc2ccccc2c1 (stereo not drawn),inactive
10,O=C(O)c1ccccc1C(=O)NC1=NN(c2ccccc2)CC1,inactive
11,CC(=O)O[C@H]1c2ccccc2-c2ccccc2[C@@H]1OC(C)=O,inactive
12,COc1ccc(CCC(=O)N2CCN(S(=O)(=O)c3ccc(OC)cc3)CC2)cc1,inactive
13,COc1cc2c(cc1NC(=O)CN1CCN(S(=O)(=O)c3ccc(F)cc3)CC1)oc1ccccc12,inactive
14,CCOc1ccc(C(=O)Nc2ccc(CN3CCOCC3)cc2)cc1Cl,inactive
15,CCc1nc2ccc(C(=O)Nc3cc(-c4ccccc4)ccc3OC)cn2c1N(CC)CC(=O)N(C)C,14.6 µM (active)
16,Nc1ccccc1/C=N\N=C/c1ccccc1N,inactive
17,CN1CCN(S(=O)(=O)c2cccc(C(=O)Nc3sccc3C#N)c2)CC1,inactive
18,Cc1ccc(/C=N/NC(=O)Cn2nc(C)c(Br)c2C)o1,inactive
19,CCN(CC)CCNC(=O)c1ccc(NS(=O)(=O)c2ccc3c(c2)OCCO3)cc1,inactive
20,Cc1cccc(OCC(O)CN2CCN(S(=O)(=O)c3ccc(C)cc3C)CC2)c1 (stereo not drawn),inactive
21,Cc1ccc(-n2nc3ccc(NC(=O)/C=C/c4ccco4)cc3n2)cc1C,23.1 µM (active)
22,CS(=O)(=O)c1ccc(C(=O)NNC(=O)c2cccs2)cc1,inactive
23,CC(NC(=O)c1cc(Sc2ccc(F)cc2F)nc2ccccc12)c1ccccc1 (stereo not drawn),13 µM (active)

row,SMILES,Potency
1,NC(=O)c1ncn([C@@H]2O[C@H](CNCc3cnc(N4CCOCC4)s3)[C@@H](O)[C@H]2O)n1,inactive
2,COCCNC(=O)CSc1c(C)cnc2c1c(=O)n(C)c(=O)n2C,inactive
3,CCN1C(=O)C(=O)N(CC(=O)Nc2cc(C)ccc2C)C1=O,inactive
4,CC1CCc2sc(C(=O)N/N=C/C3CCCCC3)cc2C1 (stereo not drawn),inactive
5,NC1=CC(=O)C(=O)c2cccnc21,3.66 µM (active)
6,c1csc(-c2cn3c(n2)SCC3)c1,inactive
7,Cc1cc(-c2n[nH]c(=S)n2/N=C/c2ccco2)n[nH]1,inactive
8,COc1ccc(CCNCc2c(-c3ccccc3)n(C)c3ccccc23)cc1,16.4 µM (active)
9,COc1ccc(NS(=O)(=O)c2cccc(C(=O)NCCc3ccc(S(N)(=O)=O)cc3)c2)cc1,inactive
10,COc1ccc(C(=O)Nc2ccc(S(=O)(=O)Nc3onc(C)c3C)cc2)cc1OC,inactive
11,Cc1ccc2nc3n(c(=O)c2c1)CCC3,inactive
12,CCC(=O)Nc1ccc2nn(-c3ccc(F)cc3)nc2c1,inactive
13,CNC(=S)Nc1ccc([N+](=O)[O-])cc1,inactive
14,COc1ccc(CN2C(=O)CC(Cc3ccc(C)cc3)C2=O)cc1OC (stereo not drawn),inactive
15,COc1ccc(-c2nc3ccccc3o2)cc1NC(=O)c1cc([N+](=O)[O-])ccc1N1CCOCC1,inactive
16,O=C(CN1C(=O)CSC1=O)N1CCCC(Nc2ccc(F)cc2)C1 (stereo not drawn),inactive
17,Cc1cccc(-n2ccnc2SCC(=O)Nc2cccc3ccccc23)c1C,23.1 µM (active)
18,CN(CC(=O)Nc1ccccc1F)S(=O)(=O)c1ccc2c(c1)c(=O)n(C)c(=O)n2C,inactive
19,COc1ccc(/C=C(\C#N)C(=O)ONC2=NCCCCC2)cc1,16.4 µM (active)
20,COc1cc(SC)ccc1C(=O)NCCOc1ccccc1Cl,inactive
21,Cc1ccc(C(=O)OCC(=O)N2CC(C)CC(C)C2)cc1S(=O)(=O)N1CCCCC1 (stereo not drawn),inactive
22,O=C(c1[nH]ncc1-c1ccc(Cl)cc1)C1CO1 (stereo not drawn),1.03 µM (active)
